Results: the supplement of paper PMC4683952
Where a name gives a salt, the structure may show the parent alone. The whole screen tested about 1,200 compounds, of which about 50 (4%) showed activity. Cut-off read from the data, not from the text of the source: all actives reach 1.3 or more but so do some inactives. The list comes from a sample in which actives are over-represented; it also holds similar structures and randomly drawn compounds.

tested on: Lgr5 (MarsCy1-Lgr5-EGFP, U2OS); test: cell-surface Lgr5 expression (SCi1 fluorescence, background-subtracted) relative to WT DMSO (fold of DMSO control); higher = more Lgr5 at the plasma membrane, active = hit call of the paper; conditions: U2OS MarsCy1-Lgr5-EGFP stable; treatment time: overnight; 16 µM; library: Johns Hopkins Clinical Compound Library

cell-surface Lgr5 expression, active:
O=C[C@H](O)[C@@H](O)[C@H](O)[C@H](O)C(=O)[O-].[Na+] [Sodium glucuronate (D-Glucuronic acid)] 1.32
CCCCN(CCCC)CCCOC(=O)c1ccc(N)cc1 [Butacaine] 1.62
CC[N+](CC)(CC)CC(=O)Nc1c(C)cccc1C [Lidocaine N-ethyl bromide] 1.39
O=C(O)c1cc(-c2ccccc2)nc2ccccc12 [Cinchophen (2-phenyl 4-quinoline carboxylic acid)] 1.45

cell-surface Lgr5 expression, inactive:
[Ca+2].[OH-].[OH-] [Calcium hydroxide] 1.1
O.O=C([O-])CN(CCN(CC(=O)[O-])CC(=O)[O-])CC(=O)[O-].[Ca+2].[Na+].[Na+] [Edetate calcium disodium (Calcium disodium versenate)] 0.981
O.O=C([O-])CN(CCN(CC(=O)[O-])CC(=O)[O-])CC(=O)[O-].[Ca+2].[Na+].[Na+] 1
Cc1cc2nc3ccc(N(C)C)cc3[s+]c2cc1N [Tolonium chloride (Toluidine blue O)] 1.15
c1ccc(-c2ccc(C(c3ccccc3)n3ccnc3)cc2)cc1 (stereo not drawn) [Bifonazole] 1.04
[Fe+3].[Fe+3].[O-2].[O-2].[O-2].[O-2].[Zn+2] [Calamine] 0.886
Cc1ncc(CSSCc2cnc(C)c(O)c2CO)c(CO)c1O [Pyrithioxin] 1.16
CN(C)CCOC(C)(c1ccccc1)c1ccc(Cl)cc1 (stereo not drawn) [Chlorphenoxamine hydrochloride] 1.15
O=C([O-])C(O)C(O)C(=O)[O-].[K+].[Na+] (stereo not drawn) [Potassium sodium tartrate tetrahydrate] 1.1
O=CC(O)C(O)C(O)C(O)CO (stereo not drawn) [Glucose (D)] 1.02
Cc1ccc2c(Br)cc(Br)c(O)c2n1 [Broquinaldol (5,7-dibromo-8-hydroxy-quinaldine)] 1.1
Cc1ccc(/C(=C\CN2CCCC2)c2cccc(/C=C/C(=O)O)n2)cc1 [Acrivastine] 1.15
N[C@@H](C(=O)N[C@@H]1C(=O)N2C(C(=O)O)=C(Cl)CC[C@H]12)c1ccccc1 [Loracarbef] 0.67
CCCCOC(=O)c1ccc(N)cc1 [Butamben (n-butyl p aminobenzoate)] 1
CCN(CC)CCOC(=O)c1ccc(N)cc1 [Procaine hydrochloride] 0.937
Cc1ncc(COP(=O)(O)O)c(C=O)c1O [Pyridoxal-5-phosphate] 0.951
CCCCn1c(=O)c2c(ncn2CC(C)=O)n(CCCC)c1=O [Denbufylline] 1.44
C[C@@H](O[C@H]1OCCN(Cc2n[nH]c(=O)[nH]2)[C@H]1c1ccc(F)cc1)c1cc(C(F)(F)F)cc(C(F)(F)F)c1 [Aprepitant] 1.01
Cn1c(NCCN(CCO)CCCc2ccc([N+](=O)[O-])cc2)cc(=O)n(C)c1=O [Nifekalant] 0.923
[Cl-].[Cl-].[Cl-].[In+3] [Indium(III) chloride] 0.736
Cc1cccc(C)c1NC(=O)C(C)N (stereo not drawn) [Tocainide hydrochloride] 1.07
CCN(CC)CC(=O)Nc1c(C)cccc1C [Lidocaine] 1.19
O[C@@H]1[C@H](O)[C@@H](O)C=C[C@H]1O [Conduritol] 1.03
O=C(O)c1ccccc1I [2-Iodobenzoic acid] 1.04
Nc1c2ccccc2nc2ccccc12 [Aminacrine (9-Aminoacridine)] 0.26
O=C(O)c1cc(O)c(O)c(O)c1 [Gallic acid] 0.979
O=C(Nc1ccccc1)c1cc(Cl)ccc1O [5-Chlorosalicylanilide] 1.12
COC1=C(OC)C(=O)C(CCCCCCCCCCO)=C(C)C1=O [Idebenone] 1.04
CC1(C)S[C@@H]2[C@H](NC(=O)COc3ccccc3)C(=O)N2[C@H]1C(=O)O.CN(C)[C@@H]1C(O)=C(C(=O)NCN2CCN(CCO)CC2)C(=O)[C@@]2(O)C(O)=C3C(=O)c4c(O)cccc4[C@@](C)(O)[C@H]3C[C@@H]12 [Penimepicycline] 0.846
